# Laboratory results reported in PubChem BioAssay.
# The source made the active and inactive calls.
# How the values were obtained:
# [1] = target: Albumin (Bos taurus) (UniProt P02769); assay: compounds binding labelled BSA control protein – biochemical, small-molecule microarray, Alexa647 label, 635/667 nm fluorescence, artefact control for SMM control protein annotation, profiling panel (AID 1118); details: BSA-A647 binding, fluorescence 635 nm, higher = more signal;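 note: score merges 667 nm emission intensity and signal-to-noise per printed compound spot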
# [2] = probe aXIP binding to arrayed compounds – biochemical, NeuroSMM set, 635/667 nm fluorescence, primary screen (AID 1119); details: small-molecule microarray, higher = more signal, called active from +8 up or from −8 down;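 note: probe is the protein aXip251-270 applied at 1 µg/mL to compound-printed slides; binding of probe to printed compounds measured as 667 nm fluorescence plus signal to noise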
# [3] = probe aNOTCH3 binding on compound microarray – biochemical, small-molecule microarray, 635/667 nm fluorescence, primary screen (AID 1120); details: higher = more signal;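 note: probe is a biotin-tagged antibody raised against NOTCH3 rather than NOTCH3 protein; score merges spot fluorescence near 667 nm with spot signal to noise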
# [4] = probe aNOTCH2 binding on compound microarray – biochemical, small-molecule microarray, 635/667 nm fluorescence, primary screen (AID 1121); details: higher = more signal;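 note: score merges feature fluorescence read at 667 nm with its signal to noise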
# [5] = target: Carbonic anhydrase 2 (Homo sapiens) (UniProt P00918); assay: compounds binding carbonic anhydrase 2 – biochemical, small-molecule microarray, Alexa647-labelled CAII, profiling panel (AID 1122); details: CAII-A647 binding fluorescence, higher = more signal
# [6] = COS7 lysate on small-molecule microarray, probe aHis, 635 nm (AID 1123); details: COS7 cell lysate, fluorescence, higher = more signal;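 note: z-score combines 667nm fluorescence intensity with signal-to-noise per printed compound spot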
# [7] = probe aLAP1 signal on lysate-treated microarray – cell lysate, small-molecule microarray, COS7 lysate, primary screen (AID 1124); details: probe aLAP1, fluorescence, higher = more signal;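 note: lysate comes from COS7 cells expressing LAP1 and is applied at 0.3 µg/mL; score merges spot fluorescence near 667 nm with signal-to-noise over triplicate slides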
# [8] = test system: Sam68 (KHDRBS1); assay: compounds binding KHDRBS1 protein – biochemical, small-molecule microarray, 635 nm fluorescence, primary screen (AID 1125); details: higher = more signal;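 note: score merges 667 nm channel intensity with signal to noise over triplicate slides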
# [9] = test system: Chordin-like protein 2 (CHRDL2); assay: compounds binding chordin-like 2 – biochemical, small-molecule microarray, 635 nm fluorescence, primary screen (AID 1126); details: fluorescence 635 nm, higher = more signal;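 note: printed compound slides probed with Chrdl2 protein at 4 µg/mL for 1 h at 4 C; score merges 667 nm emission intensity with signal to noise over three replicate slides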
# [10] = target: Concanavalin-A (Canavalia ensiformis) (UniProt P02866); assay: compounds binding concanavalin A lectin – biochemical, small-molecule microarray, Alexa647 label, 635 nm, artefact control for SMM control protein annotation, primary screen (AID 1127); details: ConA-A647 binding fluorescence, higher = more signal;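 note: z combines 667 nm emission intensity with signal-to-noise across three replicate slides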
# [11] = compounds binding Alexa647 anti-His antibody – biochemical, small-molecule microarray, 635 nm fluorescence, artefact control for SMM control protein annotation, primary screen (AID 1128); details: higher = more signal;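 note: score merges feature fluorescence with signal-to-noise for each printed compound spot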
# [12] = test system: Human papillomavirus type 1a E7 protein (residues 1-88); assay: HPV1a E7 small-molecule binders, primary screen, biochemical, small-molecule microarray, residues 1-88, 635 nm (AID 1129); details: small-molecule microarray binding, fluorescence 635 nm; higher = more signal
# [13] = target: Focal adhesion kinase 1 (Homo sapiens) (UniProt Q05397); assay: PTK2 protein binding on printed compound slides – biochemical, small-molecule microarray, 635/667 nm fluorescence, BSA, DTT, primary screen (AID 1130); details: 635 nm fluorescence, higher = more signal;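 note: composite of spot emission at 667 nm and signal to noise over triplicate slides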
# [14] = test system: Fibrinogen (Alexa647-labelled); assay: Alexa647-fibrinogen binding to printed small molecules – biochemical, small-molecule microarray, 635/667 nm fluorescence, artefact control for SMM control-protein annotation, profiling panel (AID 1131); details: fibrinogen-A647 binding fluorescence, higher = more signal;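 note: z-score merges 667 nm fluorescence with per-spot signal-to-noise over triplicate slides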
# [15] = target: Follistatin (Homo sapiens) (UniProt P19883); assay: FST protein binding to printed compounds – biochemical, small-molecule microarray, 635/667 nm fluorescence, primary screen (AID 1132); details: 635 nm fluorescence, higher = more signal
# [16] = target: Fibroblast growth factor 2 (Homo sapiens) (UniProt P09038); assay: basic fibroblast growth factor binding to printed compounds – biochemical, small-molecule microarray, 635/667 nm fluorescence, primary screen (AID 1133); details: FGF2, fluorescence 635/667, higher = more signal
# [17] = JC-1 mitochondrial potential readout, lung cancer cells – cell-based, A549, JC-1 fluorescence, basal, 24 h, 100 nL, profiling panel (AID 1138); details: higher = more signal;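 note: A549 lung adenocarcinoma cells under basal conditions with no added stimulus; test concentration not given here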
# [18] = test system: Lefty1; assay: Lefty1 protein binding to printed compounds – biochemical, small-molecule microarray, 635/667 nm fluorescence, primary screen (AID 1139); details: fluorescence 635/667, higher = more signal
# [19] = test system: wheat germ agglutinin (Triticum aestivum), Alexa647-labelled; assay: Alexa647-WGA lectin binding to printed small molecules – biochemical, small-molecule microarray, 635/667 nm fluorescence, artefact control for SMM control-protein annotation, profiling panel (AID 1140); details: WGA-A647 binding, 635 nm fluorescence, higher = more signal;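 note: score merges 667 nm feature emission with signal to noise over triplicate slides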
# [20] = target: Luciferin 4-monooxygenase (Photinus pyralis) (UniProt P08659); assay: inhibition of purified Photinus pyralis luciferase – biochemical, luminescence, purified enzyme, 2006 set, primary screen (AID 1141); details: purified firefly luciferase, SteadyGlo luminescence, 30 min; higher = more signal, called active from +8 up or from −8 down;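 note: cell-free assay with purified firefly luciferase at 100 ng per well in PBS; test concentration not given here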
# Sequence of Luciferin 4-monooxygenase (Photinus pyralis) (P08659 whole entry, looked up): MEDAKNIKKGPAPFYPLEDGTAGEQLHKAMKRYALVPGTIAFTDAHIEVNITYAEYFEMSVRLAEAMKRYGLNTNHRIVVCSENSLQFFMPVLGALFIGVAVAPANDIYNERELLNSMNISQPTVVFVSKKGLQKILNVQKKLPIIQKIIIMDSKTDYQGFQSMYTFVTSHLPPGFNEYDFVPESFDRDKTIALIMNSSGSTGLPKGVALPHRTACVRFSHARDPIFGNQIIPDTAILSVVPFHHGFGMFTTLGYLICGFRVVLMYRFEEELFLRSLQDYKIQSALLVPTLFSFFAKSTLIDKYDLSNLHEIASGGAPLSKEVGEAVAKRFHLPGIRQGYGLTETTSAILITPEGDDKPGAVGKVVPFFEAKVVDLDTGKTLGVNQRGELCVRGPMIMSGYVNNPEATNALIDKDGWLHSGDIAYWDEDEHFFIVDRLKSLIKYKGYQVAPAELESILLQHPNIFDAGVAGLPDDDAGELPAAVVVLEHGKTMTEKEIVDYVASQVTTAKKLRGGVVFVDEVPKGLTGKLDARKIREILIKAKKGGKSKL
# Sequence of Follistatin (Homo sapiens) (P19883 whole entry, looked up): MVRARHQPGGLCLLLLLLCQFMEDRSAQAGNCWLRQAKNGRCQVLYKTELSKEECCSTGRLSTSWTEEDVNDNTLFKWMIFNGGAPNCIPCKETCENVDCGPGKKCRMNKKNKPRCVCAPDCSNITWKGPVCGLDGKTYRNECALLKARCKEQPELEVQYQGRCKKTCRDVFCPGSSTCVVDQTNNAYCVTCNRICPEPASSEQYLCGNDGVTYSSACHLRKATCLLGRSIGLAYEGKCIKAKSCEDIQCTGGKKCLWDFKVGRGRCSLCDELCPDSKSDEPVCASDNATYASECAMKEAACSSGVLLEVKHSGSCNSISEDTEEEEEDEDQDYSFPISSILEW
# Sequence of Albumin (Bos taurus) (P02769 whole entry, looked up): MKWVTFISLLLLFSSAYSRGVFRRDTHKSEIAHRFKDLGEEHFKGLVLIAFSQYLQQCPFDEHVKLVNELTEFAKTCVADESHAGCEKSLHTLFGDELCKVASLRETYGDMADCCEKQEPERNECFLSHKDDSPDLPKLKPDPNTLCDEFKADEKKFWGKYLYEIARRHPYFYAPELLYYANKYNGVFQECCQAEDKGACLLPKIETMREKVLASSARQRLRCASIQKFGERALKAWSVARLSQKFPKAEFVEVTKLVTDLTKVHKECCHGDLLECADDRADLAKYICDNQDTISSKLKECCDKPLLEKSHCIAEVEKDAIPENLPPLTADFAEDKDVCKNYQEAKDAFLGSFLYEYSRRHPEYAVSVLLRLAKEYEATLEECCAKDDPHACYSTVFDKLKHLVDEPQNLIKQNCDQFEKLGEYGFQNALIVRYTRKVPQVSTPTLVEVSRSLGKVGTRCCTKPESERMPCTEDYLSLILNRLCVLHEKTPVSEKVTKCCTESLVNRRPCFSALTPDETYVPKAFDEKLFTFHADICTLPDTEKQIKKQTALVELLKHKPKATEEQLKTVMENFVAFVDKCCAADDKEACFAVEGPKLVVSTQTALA
# Sequence of Fibroblast growth factor 2 (Homo sapiens) (P09038 whole entry, looked up): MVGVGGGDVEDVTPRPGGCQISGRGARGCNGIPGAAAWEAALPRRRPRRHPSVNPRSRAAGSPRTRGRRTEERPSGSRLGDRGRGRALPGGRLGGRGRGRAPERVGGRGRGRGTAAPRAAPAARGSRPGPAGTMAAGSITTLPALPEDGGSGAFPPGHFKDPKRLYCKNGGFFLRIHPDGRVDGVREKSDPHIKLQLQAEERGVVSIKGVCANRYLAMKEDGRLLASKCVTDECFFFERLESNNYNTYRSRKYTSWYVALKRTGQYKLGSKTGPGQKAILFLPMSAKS
# Sequence of Focal adhesion kinase 1 (Homo sapiens) (Q05397 whole entry, looked up): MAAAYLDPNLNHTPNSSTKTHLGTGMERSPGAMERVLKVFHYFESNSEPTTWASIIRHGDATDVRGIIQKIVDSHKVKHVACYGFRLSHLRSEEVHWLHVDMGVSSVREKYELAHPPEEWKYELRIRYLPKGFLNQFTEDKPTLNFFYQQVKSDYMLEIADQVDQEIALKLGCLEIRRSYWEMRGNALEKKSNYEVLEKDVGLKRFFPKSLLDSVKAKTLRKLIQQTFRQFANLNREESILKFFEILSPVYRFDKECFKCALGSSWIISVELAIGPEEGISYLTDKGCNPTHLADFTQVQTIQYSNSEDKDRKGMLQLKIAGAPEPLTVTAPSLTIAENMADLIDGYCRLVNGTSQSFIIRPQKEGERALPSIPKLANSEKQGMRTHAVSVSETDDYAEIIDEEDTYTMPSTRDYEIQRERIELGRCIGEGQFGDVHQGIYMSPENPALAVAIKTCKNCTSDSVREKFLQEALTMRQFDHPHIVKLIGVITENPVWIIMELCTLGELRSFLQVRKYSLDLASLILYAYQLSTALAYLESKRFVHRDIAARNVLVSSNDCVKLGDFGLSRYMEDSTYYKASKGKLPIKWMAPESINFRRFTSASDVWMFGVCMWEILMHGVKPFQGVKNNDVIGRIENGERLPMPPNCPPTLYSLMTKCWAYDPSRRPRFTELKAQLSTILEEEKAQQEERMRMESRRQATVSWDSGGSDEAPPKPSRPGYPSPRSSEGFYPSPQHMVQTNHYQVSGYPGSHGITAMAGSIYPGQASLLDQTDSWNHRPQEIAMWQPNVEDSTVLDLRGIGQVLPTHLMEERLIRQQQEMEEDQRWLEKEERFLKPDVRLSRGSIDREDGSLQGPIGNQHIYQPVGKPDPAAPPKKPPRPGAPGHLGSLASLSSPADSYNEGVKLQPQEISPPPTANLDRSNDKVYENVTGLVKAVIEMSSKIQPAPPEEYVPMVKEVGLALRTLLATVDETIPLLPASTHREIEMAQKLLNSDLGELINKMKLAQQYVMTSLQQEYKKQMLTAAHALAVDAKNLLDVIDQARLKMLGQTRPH
# Sequence of Concanavalin-A (Canavalia ensiformis) (P02866 whole entry, looked up): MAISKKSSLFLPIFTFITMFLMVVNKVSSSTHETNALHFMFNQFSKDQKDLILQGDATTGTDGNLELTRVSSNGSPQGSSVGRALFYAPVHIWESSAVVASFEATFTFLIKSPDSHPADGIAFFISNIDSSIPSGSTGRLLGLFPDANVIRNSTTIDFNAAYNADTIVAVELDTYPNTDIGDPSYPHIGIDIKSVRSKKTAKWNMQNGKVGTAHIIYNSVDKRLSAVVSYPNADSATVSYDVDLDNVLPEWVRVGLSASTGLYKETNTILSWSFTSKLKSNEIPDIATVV
SMILES,composite z-score [1],composite Z-score [2],composite z-score [3],composite z-score [4],composite z-score [5],composite z-score [6],composite z-score [7],composite z-score [8],composite z-score [9],composite z-score [10],composite z-score [11],composite z-score [12],composite z-score [13],composite z-score [14],composite z-score [15],composite z-score [16],z-score [17],composite z-score [18],composite z-score [19],z-score [20]
CC(C)(C)OC(=O)CC[C@@]1(C(N)=O)N=C(c2ccc(OCCCO)cc2)O[C@@H]1c1ccccc1N=[N+]=[N-],0.501,0.005 (inactive),0.191,-0.0241,0.616,2.08,-0.293,1.07,-0.409,1.13,1.12,0.886,1.1,1.06,1.21,1.12,-0.04,0.512,0.884,-10.5 (active)
CN1C(=O)C2C(C1=O)C1C=C(c3ccc(CO)cc3)C2C(C2CC2)N1Cc1cc2c(cc1Br)OCO2 (stereo not given),1.03,1.55 (inactive),0.211,0.109,0.786,3.13,0.863,1.3,0.258,1.16,2.81,1.23,1.47,0.976,1.23,0.784,1.34,0.175,1.18,-1.9 (inactive)
COCCOC(=O)N1C(=O)[C@@]2(c3cc(C#CC4=CCCCC4)ccc31)[C@H](C(=O)N1CCN(c3ncccn3)CC1)[C@H]1C(=O)O[C@H](c3ccccc3)[C@H](c3ccccc3)N1[C@@H]2c1ccc(OCCO)cc1,0.565,-0.274 (inactive),-0.0345,0.108,0.278,0.676,0.358,1.17,0.926,1.04,1.07,1.16,0.31,0.229,1.29,1.59,-1.01,1.03,0.232,-1.03 (inactive)
COCC1=C([C@H](O)CCc2ccccc2)[C@H](CO)[C@@H]2C(=O)N(Cc3ccccc3)C(=O)[C@@H]2C1,-0.103,0.0653 (inactive),-0.0456,-0.129,-0.0186,0.0949,-0.102,-0.0322,0.422,0.0998,-0.219,-0.0814,0.0916,0.292,0.444,0.0451,0.68,0.448,0.131,0.24 (inactive)
CC(=O)N1Cc2ccccc2C[C@@]2(N=C(c3ccc(OCCCO)cc3)O[C@H]2c2ccccc2)C1=O,-0.0471,0.0748 (inactive),0.22,0.139,0.709,3.18,1.24,1.3,0.611,1.17,2.65,1.17,0.52,0.657,1.41,1.66,0.592,0.63,1.1,-2.32 (inactive)
COCCCNC(=O)[C@@]1(Sc2ccc(C)cc2)CC(=O)N(Cc2ccccc2)[C@@H]1c1ccc(CO)cc1,0.146,0.201 (inactive),-0.689,-0.134,0.534,2.54,0.378,0.0145,-0.21,-0.668,0.068,-0.277,-0.166,-1.56,-0.489,-0.236,-0.0602,-1.03,-0.4,0.542 (inactive)
Oc1ccc2cc[n+](Cc3cccc(OC(F)(F)F)c3)cc2c1,-0.192,0.587 (inactive),-0.215,-0.117,0.853,1.58,0.0966,-0.28,0.959,0.373,0.644,0.0093,0.295,-0.0505,1.33,1.51,0.579,1.38,-0.0259,-0.256 (inactive)
COCCOC(=O)N1C(=O)[C@@]2(c3cc(C#CC4(O)CCCCCC4)ccc31)[C@H](c1ccc(O)cc1)N1[C@H](c3ccccc3)[C@H](c3ccccc3)OC(=O)[C@H]1[C@@H]2C(=O)N1CCc2cc(OC)c(OC)cc2C1,-0.189,0.131 (inactive),-0.239,-0.197,0.859,0.288,0.347,0.0544,-0.861,0.3,-0.083,-0.183,0.462,-1.69,-0.792,-0.505,-0.506,-0.625,0.663,0.503 (inactive)
C=CCC(OC(C)=O)[C@@H]1[C@@H](N(Cc2cc3ccccc3o2)C(=O)c2cccc3ccccc23)c2cc(OCCCO)ccc2N1C(=O)Cc1ccc2ccccc2c1 (stereo not given in full),0.398,0.182 (inactive),0.0496,-0.0928,0.0704,0.256,0.0592,-0.301,0.16,0.106,0.166,-0.273,-0.0768,0.571,0.416,0.439,-0.274,-0.0817,-0.157,0.209 (inactive)
O=C1C2C=CC(C(O)c3ccc(Br)cc3)N(n3cnnc3)C2C(=O)N1Cc1ccccc1 (stereo not given),0.807,-1.02 (inactive),-0.0443,-0.0004,0.259,1.57,0.448,1.29,-0.064,1.07,0.648,1.16,0.407,0.974,0.722,0.298,-0.901,0.425,1.15,1.66 (inactive)
